{"source": "the supplement of paper PMC11634586", "note": "Counter-ions that a name gives are not always drawn. A number with no mark means an inactive call."}
{"system": "NCI-H1688", "test": "inhibition of cell viability relative to untreated control (fraction); higher = stronger growth inhibition, active = 0.5 or more", "details": "30 µM; 24 h", "procedure,_shortened": "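Inhibition of cell viability appears as a fraction, based on viability relative to untreated cells. The assay used NCI-H1688 small cell lung cancer cells seeded in 96-well plates at 3 × 10^3 cells/well, treated one day later with a natural compound library (TargetMol) at 30 µM for 24 h at 37°C and 5% CO2. Absorbance at 450 nm with Cell Counting Kit-8 was recorded in triplicate.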"}
{"smiles": "Cc1coc2c1C(=O)C(=O)c1c-2ccc2c(C)cccc12", "note": "[Tanshinone I]", "inhibition of cell viability": "0.929 (active)"}
{"smiles": "Cc1ncc(CO)c(CO)c1O", "note": "[Pyridoxine]", "inhibition of cell viability": 0.0231}
{"smiles": "O=C1c2ccccc2C(=O)c2c1ccc(O)c2O", "note": "[Alizarin]", "inhibition of cell viability": 0.344}
{"smiles": "COc1ccc(-c2cc(=O)c3c(O)c(OC)c(O)cc3o2)cc1OC", "note": "[Eupatilin]", "inhibition of cell viability": 0.345}
{"smiles": "O=C(O)[C@H]1O[C@@H](Oc2cc3oc(-c4ccc(O)cc4)cc(=O)c3c(O)c2O)[C@H](O)[C@@H](O)[C@@H]1O", "note": "[Scutellarin]", "inhibition of cell viability": -0.14}
{"smiles": "O[C@H]1[C@H](O)[C@@H](O)[C@H](O)[C@@H](O)[C@H]1O", "note": "[Inositol]", "inhibition of cell viability": -0.137}
{"smiles": "CC[C@H](C)C(=O)O[C@H]1CCC=C2C=C[C@H](C)[C@H](CC[C@@H]3C[C@@H](O)CC(=O)O3)[C@H]21", "note": "[Mevastatin]", "inhibition of cell viability": "0.86 (active)"}
{"smiles": "O=C(/C=C/c1ccc(O)cc1)c1ccc(O)cc1O", "note": "[Isoliquiritigenin]", "inhibition of cell viability": 0.485}
{"smiles": "C=C(C)[C@H]1CC=C(C)CC1", "note": "[(R)-(+)-Limonene]", "inhibition of cell viability": 0.281}
{"smiles": "CC1=CC(=O)CC(C)(C)C1=O", "note": "[Ketoisophorone]", "inhibition of cell viability": -0.175}
{"smiles": "C=C[C@H]1CN2CC[C@H]1C[C@@H]2[C@@H](O)c1ccnc2ccc(OC)cc12", "note": "[Quinidine hydrochloride]", "inhibition of cell viability": -0.217}
{"smiles": "C=C1C[C@@]23CC[C@H]4[C@@](C)(CCC[C@@]4(C)C(=O)O[C@@H]4O[C@H](CO)[C@@H](O)[C@H](O)[C@H]4O)[C@@H]2CC[C@]1(O[C@@H]1O[C@H](CO)[C@@H](O)[C@H](O)[C@H]1O[C@@H]1O[C@H](CO)[C@@H](O)[C@H](O)[C@H]1O)C3", "note": "[Stevioside]", "inhibition of cell viability": -0.031}
{"smiles": "C[C@]12CC[C@@H]3c4ccc(O)cc4CC[C@H]3[C@@H]1CCC2=O", "note": "[Aquacrine]", "inhibition of cell viability": 0.0269}
{"smiles": "CC1(C)C2CCC1(C)C(O)C2", "note": "(centres undefined) [Borneol]", "inhibition of cell viability": 0.16}
{"smiles": "CC1(C)C2CC[C@@]3(C)[C@@H](C(=O)C=C4[C@@H]5C[C@](C)(C(=O)O)CC[C@@]5(C)CC[C@@]43C)[C@]2(C)CC[C@H]1O", "note": "(some centres undefined) [Glycyrrhetinic acid(Enoxolone)]", "inhibition of cell viability": -0.198}
{"smiles": "CC[C@H]1OC(=O)[C@H](C)[C@@H](O[C@H]2C[C@@](C)(OC)[C@@H](O)[C@H](C)O2)[C@H](C)[C@@H](O[C@@H]2O[C@H](C)C[C@H](N(C)C)[C@H]2O)[C@](C)(O)C[C@@H](C)CN(C)[C@H](C)[C@@H](O)[C@]1(C)O", "note": "[Azithromycin dihydrate]", "inhibition of cell viability": 0.037}
{"smiles": "CC(C)=CCC/C(C)=C/C=O", "note": "[Citral]", "inhibition of cell viability": 0.192}
{"smiles": "O=C(O[C@@H]1Cc2c(O)cc(O)cc2O[C@@H]1c1cc(O)c(O)c(O)c1)c1cc(O)c(O)c(O)c1", "note": "[(-)-Epigallocatechin Gallate]", "inhibition of cell viability": 0.0795}
{"smiles": "Cc1ncc(CSSCc2cnc(C)c(O)c2CO)c(CO)c1O", "note": "[Pyrithioxin]", "inhibition of cell viability": 0.0153}
{"smiles": "N[C@H]1C(O)O[C@H](CO)[C@@H](O)[C@@H]1O", "note": "(some centres undefined) [Glucosamine]", "inhibition of cell viability": -0.173}
{"smiles": "COc1ccc(C(C)=O)c(O)c1", "note": "[Paeonol]", "inhibition of cell viability": 0.0334}
{"smiles": "C[N+](C)(C)CC(=O)O", "note": "[Betaine hydrochloride]", "inhibition of cell viability": -0.247}
{"smiles": "O=C(O)/C=C/c1ccc(O)cc1", "note": "[p-Coumaric acid]", "inhibition of cell viability": 0.0191}
{"smiles": "NC[C@H]1O[C@H](O[C@H]2[C@H](O)[C@@H](O[C@H]3O[C@H](CO)[C@@H](O)[C@H](N)[C@H]3O)[C@H](N)C[C@@H]2N)[C@H](N)C[C@@H]1O", "note": "[Tobramycin]", "inhibition of cell viability": -0.0866}
{"smiles": "CC12CCC(CC1=O)C2(C)C", "note": "[D-Camphor]", "inhibition of cell viability": 0.123}
{"smiles": "O=C1c2c(O)cc(O)cc2O[C@H](c2cc(O)c(O)c(O)c2)[C@H]1O", "note": "[Dihydromyricetin]", "inhibition of cell viability": "0.596 (active)"}
{"smiles": "O=C(O)C(O)Cc1ccc(O)c(O)c1", "note": "(centres undefined) [Sodium Danshensu]", "inhibition of cell viability": -0.0463}
{"smiles": "CC[C@H](/C=C/[C@@H](C)[C@H]1CC[C@H]2[C@@H]3CC=C4C[C@@H](O)CC[C@]4(C)[C@H]3CC[C@]12C)C(C)C", "note": "[Stigmasterol]", "inhibition of cell viability": -0.0217}
{"smiles": "CC1(C)CC[C@]2(C(=O)O)[C@H](O)C[C@]3(C)C(=CC[C@@H]4[C@@]5(C)CC[C@H](O)C(C)(C)[C@@H]5CC[C@]43C)[C@H]2C1", "note": "[Echinocystic acid]", "inhibition of cell viability": 0.139}
